How the values were obtained:
[1] = target: Tumor necrosis factor receptor superfamily member 10B (Homo sapiens) (UniProt O14763); experiment: viability loss of caspase-8 NB7 cells with TRAIL – with/without TRAIL, luminescence panel, confirmation (AID 651596); settings: NB7 neuroblastoma + caspase-8, TRAIL sensitization, NB7 Caspase-8, with TRAIL, mean of runs, at 10 µM, stronger effect = higher value
[2] = as above; settings: NB7 neuroblastoma + caspase-8, without TRAIL, NB7 Caspase-8, without TRAIL, mean of runs, at 10 µM

Chain of Tumor necrosis factor receptor superfamily member 10B (Homo sapiens) (O14763 whole entry, looked up): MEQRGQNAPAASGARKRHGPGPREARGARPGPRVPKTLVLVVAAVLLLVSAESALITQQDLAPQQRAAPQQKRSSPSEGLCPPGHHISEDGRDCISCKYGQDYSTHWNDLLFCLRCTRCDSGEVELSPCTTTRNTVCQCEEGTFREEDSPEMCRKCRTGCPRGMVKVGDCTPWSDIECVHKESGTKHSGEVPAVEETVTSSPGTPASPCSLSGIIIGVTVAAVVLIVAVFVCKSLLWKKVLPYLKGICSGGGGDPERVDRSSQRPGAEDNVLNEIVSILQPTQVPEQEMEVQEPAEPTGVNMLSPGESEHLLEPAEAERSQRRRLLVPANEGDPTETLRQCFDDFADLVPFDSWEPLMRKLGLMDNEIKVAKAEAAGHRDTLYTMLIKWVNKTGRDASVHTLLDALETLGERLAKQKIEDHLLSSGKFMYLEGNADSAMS

Compound	activity [1]	activity [2]
O=C(NOCc1ccccc1)c1ccc(Cl)cc1Cl	62.6%	55.5%
Brc1ccc(-c2nc(N/N=C/c3cccnc3)c3ccccc3n2)cc1	93.5%	89.7%
N/C(=N\OC(=O)c1ccccc1)c1ccn[nH]1	68.7%	68.1%
Cc1cc2nc(N3C(=O)CNC3=S)sc2cc1C	67.8%	64.7%
C=CCNC(=O)c1cc(-c2ccc3c(c2)OCO3)on1	63.3%	61.1%
Cc1ccccc1C(=O)Nc1nnc(SCC(=O)NCc2ccco2)s1	61.1%	58.2%
COC(=O)c1ccc2c(c1)C(C)(C)C(/C=C/c1ccc(OC)c(OC)c1OC)=[N+]2C	73.8%	68.9%
COc1ccc(C(=O)Nc2ccc3[nH]ncc3c2)cc1	78.3%	77.1%
CCCCc1ccc(NC(=O)c2cnccn2)cc1	53.3%	45.1%
CCc1nnc(NC(=O)c2nc(S(=O)(=O)Cc3cccc(C)c3)ncc2Cl)s1	97.6%	90.3%
NC(=S)NN=C1c2cc(OCCN3CCOCC3)ccc2-c2ccc(OCCN3CCOCC3)cc21	99%	99.5%
N#Cc1ccccc1NC(=O)COC(=O)/C=C/c1cn(-c2ccccc2)nc1-c1ccc(Cl)cc1	39.5%	80.4%
CN(C)c1ccc(/C=N/NC(=O)c2ccco2)cc1	50.2%	31.4%
CCOC(=O)N1CCN(C(=O)CSCC(=O)Nc2nc(-c3ccc(-c4ccccc4)cc3)cs2)CC1	66.9%	68%
Cc1cc(NC(=O)c2ccc(C(C)(C)C)cc2)no1	77.8%	79.9%
N/C(=N\OC(=O)c1ccc2ccccc2c1)c1ccccc1Cl	99.4%	99.2%
O=c1c2[nH]c3ccccc3c2ncn1C1CCCCC1	75.2%	74.8%
Cc1cc(C(=O)COC(=O)c2cccnc2Cl)c(C)n1C	62.8%	40.4%
Nc1ccccc1C#CC(=O)c1ccccc1	33.9%	94.2%
COc1cc2sc3ccc(C#CC4(O)CCCCC4)cc3c(=O)c2cc1OC	71.4%	71.4%
O=C1N(c2ccccc2)CCN1c1ccccc1	67.2%	62.8%
CCOC(=O)Cc1csc(NC(=S)NC(=O)c2ccc(C)cc2)n1	84.9%	84.6%
C#CC(=O)N(c1ccc(OC)c(OC)c1)C(C(=O)NC1CCCC1)c1cccs1 (stereo not drawn)	99.3%	99.5%
COc1ccc(CSc2nc3ccccc3[nH]2)cc1	70.8%	83.3%
c1ccc(-c2ccc(-c3cn4c(n3)CCC4)cc2)cc1	62.8%	67.6%

Compound	activity [1]	activity [2]
COC(=O)c1ccc(-c2nc3ccccc3[nH]2)cc1	80.7%	84.4%
Cc1ccc(C2CC(c3cccs3)=NN2C(=O)CCl)cc1 (stereo not drawn)	98.8%	98%
CC(C)c1ccc(/C=C/c2ccc(=O)n(C)n2)cc1	68.1%	66.6%
Clc1ccccc1Nc1nnc(-c2ccncc2)s1	61.3%	63.3%
CCc1ccc(CNC(=O)Cc2ccc(NC(=O)C3=C(C)OCCS3)cc2)cc1	58.8%	59%
CCCCCCCCCCCCCCCC[N+](C)(C)CCl	96%	94.3%
COc1cc(SC)ccc1C(=O)Nc1nccs1	83.3%	84.3%
CCOc1ccc(/C=N/NC(=O)c2ccccc2NC(=O)c2ccc(OC)cc2)cc1	72.6%	57.7%
c1ccc(-c2cn3c4c(sc3n2)CCCC4)cc1	94%	94%
O=C1c2ccc(Cl)cc2S(=O)(=O)c2cccc(C(=O)N3CCN(c4ccc(Cl)cn4)CC3)c21	94.8%	83.5%
Cc1ccc(CS(=O)(=O)c2ncc(Cl)c(C(=O)Nc3ccc(OC(F)F)cc3)n2)cc1	5.62%	-6.55%
N=c1c2c(n(Cc3ccc(Cl)c(Cl)c3)c3c1CCC3)CCCC2	80.6%	60.1%
Clc1ccc(CN2CCc3c([nH]c4ccccc34)C2)cc1Cl	-9.62%	-14.6%
Cc1nc(-c2ccc(C(=O)Nc3cccc(F)c3)cc2)cs1	76.6%	73.5%
Cc1ccccc1-c1nnc(-c2cccc3ccccc23)o1	47%	32.4%
COc1ccc(-c2ccc3sc4ccccc4c(=O)c3c2)cn1	63.2%	61.5%
CCCCCCCN(C(=O)CCl)c1ccccc1C	99.6%	98.1%
O=C(CSc1nc2ccccc2c(=O)[nH]1)Nc1ccc([N+](=O)[O-])cc1	35.1%	31.3%
COc1ccc2oc(C(=O)N3CCc4ccccc43)c(C)c2c1	82.7%	82.4%
COc1ccc2nc(-c3ccccc3)[nH]c2c1	57.3%	65.5%
C=CCOc1ccccc1CN(C(=O)CCl)c1ccc2c(c1)OCO2	99%	98.1%
Cc1cccc(NC(=S)NC(=O)c2ccc(-c3ccccc3)cc2)n1	55.5%	55.3%
COc1ccc(NC(=O)c2ccc3c(c2)OCCO3)cc1OC	51.8%	51.2%
Cn1cccc1/C=C1\CCc2ccccc2C1=O	63.4%	51.8%
